BLM helicase inh – inhibitors of human Bloom syndrome helicase BLM; recombinant BLM DNA unwinding, fluorescence dequenching; P54132; Potency, µM (titrated, usually from 56.1 µM), inactives show top-dose activity change, negative = inhibition, hits mostly inhibitors; AID 2528; actives 0.2% (n = 350,000);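 also: plate controls were vehicle for no effect and no enzyme for full effect; nearly all actives have a fitted effect of over 35% in size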
JMJD2E inh – blocks human JMJD2E demethylase activity. B2RXH2. JMJD2E catalytic domain, FDH-coupled NADH fluorescence (FDH is formaldehyde dehydrogenase). Potency, µM (titrated, usually from 57.1 µM), inactives show at the highest dose activity change, negative = inhibition, actives largely listed as inhibitors. actives 1.6% (n = 230,000). AID 2147; active = well fitted inhibition curve with a large enough effect, not every such curve was filed as active; inconclusive = small, poorly fitted or top-dose-only effect, or another doubt; inactive = no such curve, though single readings can be large or run the other way;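 also: 0% = wells with enzyme and -100% = buffer wells without enzyme; nearly all actives have a fitted effect of over 50% in size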
RECQ1 helicase – inhibitors of human RECQ1 DNA helicase | P46063 | RECQ1 DNA unwinding, red fluorescence kinetic read | Potency, µM (titrated, usually from 57.3 µM), for the others: top-dose activity, negative = inhibition, most hits filed as inhibitors | actives 0.54% (n = 240,000) | AID 2549;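 also: plate controls were vehicle for no effect and no enzyme for full effect; nearly all actives have a fitted effect of over 30% in size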
Target sequence (P46063 whole entry, looked up): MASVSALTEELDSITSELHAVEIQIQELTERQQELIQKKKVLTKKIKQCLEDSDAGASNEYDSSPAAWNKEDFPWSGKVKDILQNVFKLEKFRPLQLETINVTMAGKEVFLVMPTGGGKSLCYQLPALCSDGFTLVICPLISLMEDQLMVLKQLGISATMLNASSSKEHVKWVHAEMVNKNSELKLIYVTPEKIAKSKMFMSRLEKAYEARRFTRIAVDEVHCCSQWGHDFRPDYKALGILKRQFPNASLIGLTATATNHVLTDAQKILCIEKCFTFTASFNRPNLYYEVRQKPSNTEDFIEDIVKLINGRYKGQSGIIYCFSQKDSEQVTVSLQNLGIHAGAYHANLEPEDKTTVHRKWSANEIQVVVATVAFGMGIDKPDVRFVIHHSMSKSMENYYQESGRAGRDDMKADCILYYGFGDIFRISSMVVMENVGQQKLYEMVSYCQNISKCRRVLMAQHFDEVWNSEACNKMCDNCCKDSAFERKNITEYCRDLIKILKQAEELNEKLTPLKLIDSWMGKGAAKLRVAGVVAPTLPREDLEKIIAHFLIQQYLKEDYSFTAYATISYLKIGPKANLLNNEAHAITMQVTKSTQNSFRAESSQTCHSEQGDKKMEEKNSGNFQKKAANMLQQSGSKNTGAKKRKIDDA
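50 nM RECQ1T1 preincubated 15 min with compound in Tris pH 8.0 buffer with MgCl2, DTT, Tween-20 and 2.5 ug/ml poly(dI-dC); started with 200 nM TAMRA/BHQ-2 forked duplex and 2 mM ATP. Unwinding read as fluorescence (525/598 nm), two reads 2 h apart.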
TDP1 inh – TDP1 (human) enzyme inhibition; Q9NUW8; Potency, µM (series often up to 130 µM), inactives show top-dose activity change, negative = inhibition, actives largely listed as inhibitors; actives 0.28% (n = 350,000); recombinant TDP1, AlphaScreen DNA substrate cleavage; also: nearly all actives have a fitted effect of over 40% in size
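E. coli-derived human Tdp1, 1 nM final. Cpd preinc 15 min RT; substrate 15 nM final, 5 min RT; AS bead mix 10 ug/ml final, 10 min RT. Signal loss = tyrosine-FITC cleavage. No-enzyme wells = max signal.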
APEX1 inh – inhibitors of human APE1 endonuclease. recombinant APE1, TAMRA/BHQ-2 abasic DNA cleavage fluorescence. Potency, µM (series often up to 65.8 µM), inactives show at the highest dose activity change, negative = inhibition, actives largely listed as inhibitors. actives 0.35% (n = 350,000);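 also: plate controls were vehicle for no effect and reference inhibitor for full effect; nearly all actives have a fitted effect of over 55% in size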
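Enzyme (0.75 nM final) and test compound are incubated 15 min at room temperature before adding 50 nM quenched THF abasic-site duplex. Cleavage dequenches TAMRA, followed at 525/598 nm over three reads one minute apart.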
GCN5L2 inh – GCN5L2 (KAT2A) acetyltransferase inhibition; Q92830; GCN5L2 HAT assay, ThioGlo1 CoA-SH fluorescence; Potency, µM (series often up to 58.9 µM), without a hit: at the top dose activity change, negative = inhibition, usual class: inhibitors; actives 0.21% (n = 390,000); AID 504327
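Compounds, pin-transferred from DMSO stocks, meet 20nM GCN5L2 for 15 min before the reaction begins with H3(1-25) peptide (75uM) and acetyl-CoA (70uM). Thiol-reactive ThioGlo1 reports CoA release over 20 min at room temperature.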
The depositor's hits bear a star; i = inactive; u = inconclusive; x = no result given; ! = a repeat was not active; [ ] = remark or other dose. The full list was thinned out, with hits kept by preference. Unless noted, calls follow the shape of the dose curve; as a rule, active = well fitted curve in the direction sought with a large enough effect; inconclusive = small, poorly fitted or top-dose-only effect, or another doubt; inactive = no such curve, though single readings can be large; an effect the other way counts as inactive or inconclusive. Unless noted, % is scaled to controls: 0 for no effect and ±100 for the full control effect; potency is read from the fitted curve at half-maximal effect.

SMILES	BLM helicase inh	JMJD2E inh	RECQ1 helicase	TDP1 inh	APEX1 inh	GCN5L2 inh
CCCCCOC(=O)CCN1C(=O)/C(=C2\SC(=S)N(CCC(=O)OCCCCC)C2=O)SC1=S	0%	-1%	1.6µM*	7%	0%	-5%
O=C(NCc1ccccn1)C(=O)N/N=C/c1ccccc1O	-2%	6.3µM*	24%	x	0%	-22%
COc1ccc(-c2ccc(C(C)=O)cc2)cc1C1C2C=CCC(C)C2C(=O)N1Cc1ccccc1 (stereo unspecified)	-15%	x	-10%	9%	2%	x
CCNc1ncc2nc(C)c(=O)n(C)c2n1	-6%	x	-6%	x	-3%	-24%
Cc1cc(O)c(Sc2ncn[nH]2)cc1NS(=O)(=O)c1ccc(Cl)cc1	x	x	x	0%	46%	-6%
CCOc1ccc2nc(N3C(=O)/C(=C/c4ccc(Cl)cc4)NC3=S)sc2c1	28µM*	38%	-11%	7%	2%	2%
CC(C)c1ccc(NC(=O)C[n+]2ccn(C3=C([O-])c4ccccc4C3=O)c2)cc1	-20%	-8%	i	50µM*	-1%	-3%
O=C1N=C(N2CCOCC2)S/C1=C/c1ccc(-c2ccc(F)cc2)o1	-12%	-3%	-7%	0%	-6%	22µM*
COc1cccc2sc(NN)nc12	-13%	u	i	9%	-4%	-6%
COC1=C/C(=C/c2c(N)n3nc(CC(=O)N4CCCC4)sc3nc2=O)C=CC1=O	0%	x	x	-7%	60%	-8%
CC1(C)S[C@@H]2[C@H](NC(=O)Cc3ccccc3)C(=O)N2[C@H]1C(=O)O (tested in a mixture with another compound)	x	x	x	x	-1%	x
CCN(CCN(C)C)C(=O)c1ccc2c(c1NCCO)C(=O)c1ccccc1C2=O	18µM*	u	2%	10%	8%	-11%
CCCCC1=CC2=C(c3ccco3)C(=O)C(C)(OC(=O)c3ccc(OC)cc3)C(=O)C2=CN1CCCCO (stereo unspecified)	-5%[12.4 µM]	-4%[11.4 µM]	i[11.5 µM]	-1%[12.3 µM]	-1%[12.4 µM]	-15%
CNc1ccccc1C(=O)OC	0%	22µM*	i	x	18%	-20%
S=C(Nc1ccccn1)c1ccccn1	-1%	13µM*	2%	8%	1%	-7%
N#Cc1nc(Nc2cc(F)cc(F)c2)nc(NC2CCCC2)n1	x	x	x	-1%	x	x
S=C(Nc1ccc2nsnc2c1)N1CCCCC1	-17%	11µM*	-1%	-6%	-9%	-2%
O=C(CSc1nc(-c2ccc(F)cc2)nc2c1Cc1ccccc1O2)Nc1cccc(C(=O)O)c1	u	-6%	u	4µM*	3µM*	13µM*
Cc1cccc(CNc2ncncc2-c2cccc(NS(C)(=O)=O)c2)c1	4%	u	-19%	x	-3%	-15%
CCOc1ccc(C(=O)Nc2ccc(S(=O)(=O)N3CCOCC3)cc2)cc1OCC	0%	u	i	10%	4%	-12%
COc1ccc(CCn2c3c(c(=O)[nH]c2=S)CN(CC(C)C)CN3)cc1OC	x	x	x	1%	x	x
COc1ccc(-n2cnc3c(c2=N)C(c2cccc(OC)c2)c2c(ccc4ccccc24)O3)cc1 (stereo unspecified)	x	x	x	7%	x	x
CCCCON1C(=O)c2cccc3cccc(c23)C1=O	1%	x	x	35µM*	14%	-17%
C#C[C@]1(O)CCC2C3CCC4=Cc5oncc5C[C@@]4(C)C3CC[C@@]21C (stereo partly specified)	1%	0%	9%	16%	8%	-5%
C=CCc1cccc(/C=N/NC(=O)C(C)Nc2cccc(C)c2)c1O (stereo unspecified)	-1%	20µM*	-3%	5%	-4%	-6%
SMILES	BLM helicase inh	JMJD2E inh	RECQ1 helicase	TDP1 inh	APEX1 inh	GCN5L2 inh
O=C(CSc1nnc(NC(=O)C2CCC2)s1)Nc1ccccc1F	-2%	x	x	1%	30%	1%
O=c1cc(-c2ccc(O)cc2)oc2ccc3ccccc3c12	x	x	x	32µM*	-7%	-9%
O=c1[nH][nH]c(=S)n1C1CCCCC1	2%	2.8µM*	10%	2%	-13%	16µM*
Oc1ccc2c(c1)OCC1(O)Cc3cc(O)c(O)cc3C21 (stereo unspecified)	-2%	14µM*	-3%	-10%[56.1 µM]	-1%	-9%
Cc1ccc(CN(C)c2ccc(N3CCN(C)CC3)cc2)cc1	x	x	x	x	17%	x
COC(=O)C1=COC(OC2OC(CO)C(O)C(O)C2O)C2C1C=CC2(O)CO (stereo unspecified)	-6%	-5%	-15%	x	7.9µM*	-11%
Cc1cc(C)cc(N2C(=O)CC(Sc3ncn[nH]3)C2=O)c1 (stereo unspecified)	-5%	1.3µM*	-10%	x	20%	-2%
COc1ccc(NC(=O)CN(C)C(=O)c2cc3c(s2)CCC3)cc1	x	x	x	1.3µM*	1.9µM*	u
O=C1CCc2cc([S+](=O)([O-])NC3CCOCC3)ccc2N1	x	x	x	1%	x	x
O=C(C1Cc2ccccc2CN1C(=O)c1ccccc1)N1CCN(c2ccccc2)CC1 (stereo unspecified)	-9%	-1%	-10%	35µM*	u	-15%
CC(C)=CCC/C(C)=C/CO/N=C1/C[C@@H](O)[C@@H](O)[C@@H]2[C@@H]3C(=O)N(Cc4ccccc4)C(=O)[C@H]3CC[C@@H]12	3%[12.4 µM]	x	i[11.5 µM]	5%[21 µM]	u	x
N#CCC(=O)Nc1ccc(C(=O)OCC(=O)N2CCN(C(=O)c3ccco3)CC2)cc1	x	x	x	45µM*	u	-13%
O=C1c2ccccc2-c2onc3ccc(NCCCn4ccnc4)c1c23	35µM*	2%	28µM*	10%	28µM*	-6%
CSCC[C@H](NS(=O)(=O)c1ccc(C(C)=O)cc1)c1nnc2ccccn12	-15%	x	x	40µM*	u	-1%
CCc1oc(C(=O)O)cc1CN(CC)CC	-3%	7%	1%	4%	6%	x
CN(C(=O)CSc1nc2ccc(NC(=O)c3ccc(F)cc3)cc2s1)c1ccccc1	-6%	x	x	4%	x	-5%
Fc1ccc(N=c2ssnc2Cl)c(F)c1	-1%	u	-1%	-6%	1%	7.9µM*
O=C(O)c1cccc(NC(=S)NC(=O)c2ccc(-c3ccc(Cl)cc3)o2)c1	-16%	u	3%	x	-3%	-28%
Cc1cc(=O)oc2cc(Nc3ccccc3)ccc12	0%	-5%	-9%	2%	7%	-13%
C=CCCCC	x	x	-9%	12%	0%	x
CN1CCN(C(=O)c2cc3cc(F)ccc3[nH]2)CC1	-1%	x	x	x	14%	4%
N#C/C(=C\c1ccc(O)c(O)c1)C(=O)Nc1cccc2ncccc12	13µM*	x	x	x	3µM*	-22%

Screens (PubChem)
